The source of these data is PubChem BioAssay (NCI).

What all share (assay): NCI-60 one-dose screen, 48 h (100 = growth as untreated, 0 = no growth, -100 = all killed)
One test has as its system SK-MEL-2 melanoma. Particulars: 10 µM unless noted.
Another test has as its system EKVX NSCLC. Particulars: 10 µM unless noted.
The subject of a further test is SN12C renal. Particulars: 10 µM unless noted.
Another test deals with UO-31 renal. Particulars: 10 µM unless noted.
In a further test the test system is TK-10 renal. Particulars: 10 µM unless noted.
For a further test, the system named is ACHN renal. The settings on record: 10 µM unless noted.
Another test deals with A498 renal. Particulars: 10 µM.
In a further test the test system is HL-60(TB) leukemia. The settings on record: 10 µM unless noted.
The test system of the next test is CCRF-CEM leukemia. Particulars: 10 µM unless noted.
The next test concerns MOLT-4 leukemia. The settings on record: 10 µM unless noted.
The subject of another test is SR leukemia. The settings on record: 10 µM unless noted.
A further test has as its system RPMI-8226 leukemia. The settings on record: 10 µM unless noted.
Another test has as its system OVCAR-8 ovarian. Particulars: 10 µM unless noted.
A further test has as its system OVCAR-5 ovarian. The settings on record: 10 µM unless noted.
The next test concerns OVCAR-4 ovarian. Particulars: 10 µM unless noted.
The test system of a further test is SK-OV-3 ovarian. Particulars: 10 µM unless noted.
A further test concerns IGROV1 ovarian. Particulars: 10 µM unless noted.
The next test concerns OVCAR-3 ovarian. Particulars: 10 µM unless noted.
In the next test the test system is HS 578T breast. The settings on record: 10 µM unless noted.
A further test deals with CAKI-1 renal. Particulars: 10 µM unless noted.

The panel holds about 83,000 compounds, 20% with a hit somewhere; the sample as a whole holds those more often.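 Activity criterion: percent growth below 10, measured after cells in 96-well plates were exposed to a single compound concentration for 48 hours.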 A number with no mark means an inactive call. Active and inactive are the calls of the source.

`COC(=O)[C@@H](C)C[C@H](Cc1ccc(F)cc1)NC(=O)c1csc([C@@H](C[C@H](C(C)C)N(C)C(=O)[C@@H](NC(=O)[C@H]2CCCCN2C)C2CC2)OC(C)=O)n1`: the growth is 24.4% in the test on SK-MEL-2 melanoma; 43.2% in the test on EKVX NSCLC; 31.6% with SN12C renal; 55.8% with UO-31 renal; 72.4% in the test with TK-10 renal; 34% in the test on ACHN renal. The growth in the test on A498 renal was 9.1% (active); in the test with HL-60(TB) leukemia, -35.1% (active); in the test with CCRF-CEM leukemia, 12.6%; in the test with MOLT-4 leukemia it was 17.8%; in the test with SR leukemia it was 17.5%; with RPMI-8226 leukemia, 20.4%. Also, the growth with OVCAR-8 ovarian is 22.4%; with OVCAR-5 ovarian, 49.8%; in the test with OVCAR-4 ovarian it was 46%; with SK-OV-3 ovarian it was 29.1%; in the test on IGROV1 ovarian, 30.7%; with OVCAR-3 ovarian, -25% (active). In the test with HS 578T breast, the growth was 41.1%.
Turning to `CC(C)(C)C(=O)OCOP(=O)(NCc1ccccc1)C1CCCN(O)C1=O` (stereo unspecified), the growth in the test on SK-MEL-2 melanoma was 53.7%; in the test with EKVX NSCLC, 67.3%; in the test with SN12C renal, 5.58% (active); with UO-31 renal, 1.82% (active); in the test with TK-10 renal, 68.9%; in the test with ACHN renal, 34.2%. Further, the growth in the test on CAKI-1 renal was 31.9%; with CCRF-CEM leukemia, 12.9%; in the test on MOLT-4 leukemia, 9.06% (active); with SR leukemia it was 9.38% (active); in the test with OVCAR-8 ovarian, 14.2%; in the test with OVCAR-5 ovarian, 94.5%. For the same compound, the growth with OVCAR-4 ovarian is 19.9%; in the test with SK-OV-3 ovarian it was 59.7%; in the test on IGROV1 ovarian it was 19.4%; in the test with OVCAR-3 ovarian, -6.7% (active); with HS 578T breast it was 14.7%.
As to `ClCCN(CCCl)c1ccc(/C=N\N=C\c2ccc(N(CCCl)CCCl)cc2)cc1`, the growth was 36.7% in the test on SK-MEL-2 melanoma; 47.1% in the test with EKVX NSCLC; 36.3% in the test on SN12C renal; -16.2% (active) in the test on UO-31 renal; 47.2% with TK-10 renal; 40.1% in the test on ACHN renal. Besides, the growth in the test with CAKI-1 renal was 7.35% (active); with CCRF-CEM leukemia it was 25%; in the test on RPMI-8226 leukemia it was 39.8%; with OVCAR-8 ovarian it was 33.8%; in the test with OVCAR-5 ovarian, 107%; in the test with OVCAR-4 ovarian it was 53%. Moreover, the growth was 19.6% in the test with SK-OV-3 ovarian, 71.5% in the test with IGROV1 ovarian, 55.7% in the test with OVCAR-3 ovarian and 78.2% with HS 578T breast.
As for `COc1ccc2c(c1)c(-c1nc(-c3cn(C)c4ncccc34)cs1)cn2CCCCN1CCCCC1`, the growth in the test with SK-MEL-2 melanoma was -31.5% (active); with EKVX NSCLC, 55.4%; in the test with SN12C renal, -79.7% (active); with UO-31 renal it was -89.4% (active); in the test on TK-10 renal, -26.8% (active); with ACHN renal, -95.2% (active). Also, the growth in the test with A498 renal was 71.8%; in the test with HL-60(TB) leukemia, -64.9% (active); with CCRF-CEM leukemia, -50.5% (active); in the test on MOLT-4 leukemia it was -65% (active); with SR leukemia, -54.3% (active); in the test with RPMI-8226 leukemia, -42% (active). Also, the growth is -65.2% (active) in the test with OVCAR-8 ovarian; -69.2% (active) in the test with OVCAR-5 ovarian; -6.02% (active) in the test on OVCAR-4 ovarian; 38.5% with SK-OV-3 ovarian; -62.5% (active) in the test on IGROV1 ovarian; -78.4% (active) in the test with OVCAR-3 ovarian. Moreover, in the test with HS 578T breast, the growth is 58.3%.
For the compound `COC(=O)[C@@H](C)C[C@H](Cc1ccccc1)NC(=O)c1nc([C@@H](C[C@H](C(C)C)N(C)C(=O)[C@@H](NC(=O)[C@H]2CCCN2C)C(C)C)OC(C)=O)sc1C`, the growth was 36.6% in the test with SK-MEL-2 melanoma; 45.4% with EKVX NSCLC; 31% in the test with SN12C renal; 43.9% in the test with UO-31 renal; 13.6% in the test on TK-10 renal; 19.6% in the test with ACHN renal. Besides, the growth was -2.29% (active) in the test with A498 renal; -33.5% (active) in the test with HL-60(TB) leukemia; 10.3% in the test with CCRF-CEM leukemia; 15.3% with MOLT-4 leukemia; 5.28% (active) in the test with SR leukemia; 20.6% with RPMI-8226 leukemia. For the same compound, the growth in the test with OVCAR-8 ovarian was 14.5%; in the test on OVCAR-5 ovarian it was 30.7%; in the test with OVCAR-4 ovarian, 49.9%; with SK-OV-3 ovarian, 1.93% (active); in the test on IGROV1 ovarian, 27.4%; in the test on OVCAR-3 ovarian, -9.82% (active). Moreover, the growth in the test with HS 578T breast was 18.8%.
Consider `CC[C@H](C)[C@H](NC(=O)[C@H]1CCCCN1C)C(=O)N(C)[C@H](CCc1nc(C(=O)N[C@@H](Cc2ccccc2)C[C@H](C)C(=O)OC)cs1)C(C)C`, for which the growth in the test with SK-MEL-2 melanoma was 32.7%; in the test on EKVX NSCLC, 47.3%; in the test on SN12C renal, 28.9%; in the test with UO-31 renal it was 43.5%; with TK-10 renal, 54.3%; in the test with ACHN renal, 29.3%. Further, the growth in the test with A498 renal was -2.22% (active); in the test with HL-60(TB) leukemia it was -21.2% (active); with CCRF-CEM leukemia, 12.8%; in the test with MOLT-4 leukemia, 15%; in the test on SR leukemia, 13.2%; in the test with RPMI-8226 leukemia, 15.5%. Also, the growth with OVCAR-8 ovarian was 23.2%; in the test with OVCAR-5 ovarian it was 49.3%; in the test on OVCAR-4 ovarian, 43.6%; in the test with SK-OV-3 ovarian, 8.81% (active); in the test with IGROV1 ovarian, 26.8%; with OVCAR-3 ovarian it was -18.6% (active). The growth with HS 578T breast is 39.2%.
Regarding `COC(=O)[C@@H](C)C[C@H](Cc1ccccc1)NC(=O)c1csc([C@@H](C[C@H](C(C)C)N(C)C(=O)[C@@H](NC(=O)[C@H]2CCCCN2C)C(C(F)(F)F)C(F)(F)F)OC(C)=O)n1`, the growth in the test with SK-MEL-2 melanoma was 34.5%; in the test with EKVX NSCLC, 40.4%; in the test with SN12C renal, 28.3%; with UO-31 renal it was 33.1%; in the test on TK-10 renal, 28.5%; with ACHN renal, 28.2%. Further, the growth with A498 renal was -4.49% (active); in the test on HL-60(TB) leukemia, -33.7% (active); in the test with CCRF-CEM leukemia, 4.93% (active); in the test with MOLT-4 leukemia, 5.94% (active); with SR leukemia, 5.49% (active); in the test with RPMI-8226 leukemia, 11.2%. The growth was 16.8% with OVCAR-8 ovarian; 39.6% in the test with OVCAR-5 ovarian; 43.7% in the test on OVCAR-4 ovarian; 16.4% in the test with SK-OV-3 ovarian; 20.2% with IGROV1 ovarian; -42.5% (active) with OVCAR-3 ovarian. Further, the growth in the test on HS 578T breast was 17.6%.
For `N#C[Se]CCN1C(=O)c2ccccc2C1=O`, the growth in the test with SK-MEL-2 melanoma is 43.7%; with EKVX NSCLC it was 33.8%; with SN12C renal it was 64.4%; with UO-31 renal it was 15.9%; with TK-10 renal it was 15.3%; in the test with ACHN renal it was 63.2%. The growth in the test on A498 renal is -12.5% (active); with CCRF-CEM leukemia, 21.1%; with MOLT-4 leukemia, 17.4%; with SR leukemia, 27.7%; with RPMI-8226 leukemia it was 59.5%; in the test on OVCAR-8 ovarian it was 30.3%. For the same compound, the growth with OVCAR-5 ovarian was 41.4%; in the test with OVCAR-4 ovarian, 67.4%; in the test on SK-OV-3 ovarian it was 56.4%; in the test with IGROV1 ovarian, 26.1%; with OVCAR-3 ovarian, 39.2%; in the test with HS 578T breast it was 21.9%.
